The record followed here is PubChem BioAssay (NCATS).

Molecules are shown by their SMILES. A number with no mark means an inactive call. The call rests on the fitted dose curve; in most records, active means well fitted cell-killing curve with a large enough effect; inconclusive means small, poorly fitted or top-dose-only effect; inactive means flat fitted curve, though single readings scatter.

The nature of this test: Cell Viability - LYMP1-003 - Assay at 24 hr (AID 963). As to conditions: LYMP1-003 lymphoblastoid cell viability; series mostly up to 92.2 µM; viability change, negative = cytotoxic: at the top concentration. The text has this: NIH Chemical Genomics Center [NCGC]
NIH Molecular Libraries Screening Centers Network [MLSCN]
National Institutes of Environmental Health Sciences [NIEHS]
National Toxicology Program [NTP]
We have developed a 1536-well cell-based assay for quantitative high throughput screening (qHTS) against a number of cell lines to determine in vitro cytotoxicity of small molecules. This particular assay uses a human lymphoblastoid cell line (LYMP1-003) purchased from Coriell Institute for Medical Research.
NCGC Assay Protocol Summary:
The CellTiter-Glo luminescent cell viability assay (Promega) is a homogeneous method to measure the number of viable cells in culture. The end point readout of this assay is based on quantitation of intracellular ATP, an indicator of metabolic activity, using the luciferase reaction. Luciferase catalyzes the oxidation of beetle Luciferin to oxyluciferin and light in the presence of ATP. The luminescent signal is proportional to amount of ATP present.
Using the CellTiter-Glo luminescent cell viability assay, the amount of cellular ATP was measured in the lymphoblastoid cell line with complete culture medium following compound treatment for 24 hours. The assay was performed in opaque white Kalypsys 1536-well plates. In the screen, tetraoctylammonium bromide was used as positive control. Library compounds were measured for their ability to cause acute toxicity in the cell line, as reflected by a decrease in intracellular ATP levels, in a concentration-dependent manner. […] AC50 values were determined from concentration-response data modeled with the standard Hill equation.
qHTS protocol for CellTiter Glo lymphoblastoid cellular assay
[Step] [Parameter] [Value] [Description]
1. Reagent; 5 uL; 2500 lymphoblastoid cells/well
2. Time; 5 hr; 37 C incubation
4. Controls; 23 nL; Tetraoctylammonium bromide 6.4pM to 92 uM
5. Time; 24 hr; 37 C incubation
6. Reagent; 5 uL; CellTiter Glo reagent
7. Time; 30 min; Room Temperature
8. Detection; Luminescence; Viewlux plate reader
Keywords: cell viability, cytotoxicity, lymphoblastoid cell line, luminescence, NTPHTS, NTPHTS_NCGC, NIEHS, DSSTox, MLSMR, MLSCN, NIH Roadmap, qHTS, NCGC
Consider `O=C(O)c1cccc(Cl)c1Cl`, for which the “viability change, negative = cytotoxic” value is -2.67%.

In the case of `Cc1cccc(C)c1O`, the “viability change, negative = cytotoxic” value was 5.25%.

Regarding `BrC/C=C/CBr`, the “viability change, negative = cytotoxic” value is 0.0522%.

For `O=C1OC(=O)c2cc([N+](=O)[O-])ccc21`, the “viability change, negative = cytotoxic” value is -3.36%.

As for `OC(CCl)CCl`, the “viability change, negative = cytotoxic” value was 0.947%.

Take `C=C(C)C1CC=C(C)C(OC(C)=O)C1` (stereo not given): the “viability change, negative = cytotoxic” value was -1.18%.

For `Cc1ccc2oc(=O)ccc2c1`, the “viability change, negative = cytotoxic” value is 0.527%.

Consider `CCCC(C)CO` (stereo not given), for which the “viability change, negative = cytotoxic” value was 3.53%.

For the compound `CC(O)CC(C)O` (stereo not given), the “viability change, negative = cytotoxic” value is 0.366%.

Regarding `O=C1CCC(=O)O1`, the “viability change, negative = cytotoxic” value was 0.087%.

Consider `CCCCCCC=O`, for which the “viability change, negative = cytotoxic” value was -2.66%.

Take `C/C=C(/C)C#N`: the “viability change, negative = cytotoxic” value was -15.4%.

`c1ccc(Nc2ccccc2)cc1`: the “viability change, negative = cytotoxic” value is -1%.

Consider `CC1CCCO1` (stereo not given), for which the “viability change, negative = cytotoxic” value was 0.185%.

Regarding `COC(=O)CC#N`, the “viability change, negative = cytotoxic” value is -1.06%.

With `CC(C)CO`, the “viability change, negative = cytotoxic” value is 5.04%.

Take `CN(C)CCCNCCCN`: the “viability change, negative = cytotoxic” value was -5.16%.

In the case of `C=C(C)C(=O)OC`, the “viability change, negative = cytotoxic” value is -2.18%.

Regarding `Nc1cccc(S(=O)(=O)O)c1`, the “viability change, negative = cytotoxic” value was 2.4%.

For the compound `CCCCCCO`, the “viability change, negative = cytotoxic” value was 2.21%.

Take `Cc1ccccc1C=O`: the “viability change, negative = cytotoxic” value is 3.01%.

Regarding `CCCCCO`, the “viability change, negative = cytotoxic” value is 1.56%.

Regarding `CC(C)C(C)C`, the “viability change, negative = cytotoxic” value was -3.85%.

Regarding `CC(=O)c1ccccn1`, the “viability change, negative = cytotoxic” value was -5.2%.

On to `Nc1cccc2c(=O)[nH][nH]c(=O)c12`, for which the “viability change, negative = cytotoxic” value is 2.46%.

On to `ON=C1CCCCC1`, for which the “viability change, negative = cytotoxic” value was -3.18%.

With `CC(=O)Nc1ccc(C)cc1`, the “viability change, negative = cytotoxic” value was 2.89%.

Take `CCOC(=O)C(C)C(C)=O` (stereo not given): the “viability change, negative = cytotoxic” value was -1.45%.

Regarding `Nc1cc(Cl)c([N+](=O)[O-])cc1O`, the “viability change, negative = cytotoxic” value was -9.13%.

In the case of `CC(C=O)Cc1ccc(C(C)(C)C)cc1` (stereo not given), the “viability change, negative = cytotoxic” value was -5.31%.

Turning to `CCCCC=O`, the “viability change, negative = cytotoxic” value is 0.926%.

Turning to `C=CCOC(=O)COCCC(C)C`, the “viability change, negative = cytotoxic” value was 0.0828%.

Turning to `O=C(O)c1cccc([N+](=O)[O-])c1`, the “viability change, negative = cytotoxic” value is -0.548%.

For the compound `Oc1cccc(Nc2ccccc2)c1`, the “viability change, negative = cytotoxic” value is -8.58%.

As for `CCOc1ccc(NC(C)=O)cc1N`, the “viability change, negative = cytotoxic” value is 1.1%.

Consider `CC(=C/C=C/C(C)=C/C=C/C=C(C)/C=C/C=C(C)/C=C/C(=O)O)/C=C/C(=O)O`, for which the “viability change, negative = cytotoxic” value was -2.48%.

`CCN(CC)c1cccc(O)c1`: the “viability change, negative = cytotoxic” value is -0.333%.

With `Nc1cc(Cl)c(N)c(Cl)c1`, the “viability change, negative = cytotoxic” value is -6.63%.

For the compound `CC(=O)c1ccc([N+](=O)[O-])cc1`, the “viability change, negative = cytotoxic” value was 1.42%.

Regarding `ClC/C=C/CCl`, the “viability change, negative = cytotoxic” value was -0.275%.
